“And” between values parts separate entries of the source, which are not always exact repeats. Identical values can stand only once. Compounds without any hit were thinned out: in the full panel of roughly 83,000, 20% have a hit.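 Interpretation: 100, growth as untreated; towards 0, rising growth inhibition; 0, no net growth; 0 to -100, cell death. Compounds scoring below 10 were considered active.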 The source made the active and inactive calls.
Assays:
Experiment in all cases: NCI-60 one-dose screen, 48 h (100 = growth as untreated, 0 = no growth, -100 = all killed)
Details in all cases: 10 µM unless noted
[1] = test system: HCT-15 colon
[2] = test system: HT29 colon
[3] = test system: SNB-75 CNS
[4] = test system: SNB-19 CNS
[5] = test system: U251 CNS
[6] = test system: PC-3 prostate
[7] = test system: SK-MEL-5 melanoma
[8] = test system: UACC-62 melanoma
[9] = test system: LOX IMVI melanoma
[10] = test system: SK-MEL-28 melanoma

Structure (SMILES)	growth [1]	growth [2]	growth [3]	growth [4]	growth [5]	growth [6]	growth [7]	growth [8]	growth [9]	growth [10]
CC[C@@]12CC(C(=O)OC)=C3Nc4cc5c(cc4[C@@]34CCN(C[C@H]3O[C@H]31)[C@@H]24)[C@@H]1[C@H](O5)[C@@H](O)[C@@]2(CC)CC(C(=O)OC)=C3Nc4cc(O)ccc4[C@@]34CCN1[C@@H]24	-51.6% (active)	-14% (active)	-34.4% (active)	-43.8% (active)	-57.5% (active)	15.9% (inactive)	-90.2% (active)	-57.8% (active)	-84.4% (active)	-47.3% (active)
N#CC1=C(c2ccco2)Nc2c(c(-c3ccccc3)nn2-c2ccccc2)C12C(=O)Nc1ccc(Br)cc12 (centres undefined)	38.6% (inactive)	49.5% (inactive)	-8.95% (active)	60% (inactive)	1.85% (active)	24.1% (inactive)	59% (inactive)	51.5% (inactive)	21.3% (inactive)	67.5% (inactive)
COc1ccc(N=Nc2c(N)nn3c(-c4ccc([N+](=O)[O-])cc4)ccnc23)cc1	101% (inactive)	96.3% (inactive)	85.4% (inactive)	108% (inactive)	107% (inactive)	101% (inactive)	94.2% (inactive)	94.5% (inactive)	99.9% (inactive)	101% (inactive)
COc1ccc(N=Nc2c(N)nn3c(-c4ccc(F)cc4)ccnc23)cc1	54% (inactive)	58.6% (inactive)	110% (inactive)	97.1% (inactive)	69.8% (inactive)	82.2% (inactive)	91.1% (inactive)	71.3% (inactive)	86.8% (inactive)	63.1% (inactive)
CCOC(=O)/C(F)=C/C1CC1CCc1ccc(OCC)cc1 (centres undefined)	70.6% (inactive)	58.5% (inactive)	81.3% (inactive)	95.4% (inactive)	104% (inactive)	85.2% (inactive)	63.7% (inactive)	87.5% (inactive)	97.9% (inactive)	110% (inactive)
CC(C)C[C@H](NC(=O)[C@@H]1CCCCCCCCCCC(=O)N[C@@H](CC(=O)N2CCC[C@@H]2C2CCCC2)C(=O)N1)B(O)O	-36.7% (active)	-18% (active)	-77% (active)	6.18% (active)	-50.7% (active)	8.18% (active)	-92% (active)	-86.8% (active)	-93.3% (active)	-5.72% (active)
c1n[nH]cc1-c1nc2ccc3cn[nH]c3c2c2c1CCCC2	96.2% (inactive)	95.5% (inactive)	108% (inactive)	82.2% (inactive)	88% (inactive)	73.4% (inactive)	81.7% (inactive)	81.4% (inactive)	69.9% (inactive)	98.2% (inactive)
C=CC(=O)N1CCN(c2ccc3nc4c(nc3c2C(F)(F)F)C(=O)c2ncccc2C4=O)CC1	1.18% (active)	11.8% (inactive)	82.3% (inactive)	32.3% (inactive)	-17.3% (active)	-4.79% (active)	-98.6% (active)	-60% (active)	-8.11% (active)	30.5% (inactive)
O=C1Nc2cc(-c3ccc(NS(=O)(=O)c4ccc(-c5ccccc5)cc4)cc3)ccc2/C1=C/c1ccc[nH]1	14.6% (inactive)	0.595% (active)	53.2% (inactive)	72.5% (inactive)	28.2% (inactive)	31.1% (inactive)	46.2% (inactive)	55% (inactive)	20.2% (inactive)	52.1% (inactive)
COc1ccc(C2=NN(C(=O)[C@H]3[C@@H](c4ccco4)c4sc(=O)[nH]c4S[C@@H]3C)C(c3ccc4ccccc4c3)C2)cc1 (some centres undefined)	12% (inactive)	15.3% (inactive)	50.8% (inactive)	39.8% (inactive)	19.5% (inactive)	28.6% (inactive)	36.5% (inactive)	29% (inactive)	31.3% (inactive)	32% (inactive)
NCCCCn1c(SCCc2c[nH]c3ccccc23)nnc1-c1ccc2ccccc2n1	-1.2% (active)	-45.3% (active)	0.128% (active)	18.6% (inactive)	-84.8% (active)	2.82% (active)	-99.4% (active)	-88.5% (active)	-95.6% (active)	-97.4% (active)
O=C(c1ccc(Cl)cc1)C1[C@H](c2ccccc2Cl)[C@@H](c2ccccc2)NC12C(=O)Nc1ccc(Cl)cc12 (some centres undefined)	-81% (active)	-81.6% (active)	-16.4% (active)	-28.4% (active)	-73.3% (active)	-24.8% (active)	-98.1% (active)	-59.9% (active)	-100% (active)	-80.1% (active)
c1ccc(CSc2nnc(-c3ccc4nc(-c5ccccc5)[nH]c4c3)o2)cc1	12.7% (inactive)	42.5% (inactive)	-51.4% (active)	16.3% (inactive)	4.61% (active)	26.6% (inactive)	29.4% (inactive)	5.19% (active)	-43.6% (active)	-4.76% (active)
COc1cc(-c2ccc3ncnc(N4CCc5ccc(Cl)cc54)c3c2)cnc1Cl	24% (inactive)	15.1% (inactive)	-2.67% (active)	35% (inactive)	45.6% (inactive)	14.5% (inactive)	-1.72% (active)	10% (inactive)	11.7% (inactive)	23.8% (inactive)
Cc1ccccc1Nc1nnc(-c2c[nH]c3ccccc23)o1	16.8% (inactive)	2.95% (active)	26% (inactive)	41% (inactive)	11.8% (inactive)	37.6% (inactive)	-17% (active)	28.4% (inactive)	29.1% (inactive)	61.3% (inactive)
COC(=O)CSC1=C(C)C(=O)C(OC)=C(OC)C1=O	86.3% (inactive)	103% (inactive)	66.6% (inactive)	90.3% (inactive)	98.1% (inactive)	76.9% (inactive)	86.4% (inactive)	70.5% (inactive)	83.3% (inactive)	104% (inactive)
COc1ccc(-c2nc3ccccc3n2CC(=O)N=Nc2c(O)[nH]c3ccc(Br)cc23)cc1	58.1% (inactive)	45.4% (inactive)	66.8% (inactive)	89.3% (inactive)	105% (inactive)	76.7% (inactive)	67.4% (inactive)	72.1% (inactive)	74.4% (inactive)	97.8% (inactive)
CSc1ccc(OCc2nc3ccccc3n2-c2cccc(NS(C)(=O)=O)c2)cc1	115% (inactive) and 93.4% (inactive)	109% (inactive) and 110% (inactive)	79.6% (inactive) and 68.9% (inactive)	102% (inactive) and 85.6% (inactive)	104% (inactive) and 76.9% (inactive)	80.5% (inactive) and 93.4% (inactive)	98% (inactive) and 104% (inactive)	86.1% (inactive) and 100% (inactive)	88.9% (inactive)	119% (inactive) and 99.1% (inactive)
COc1ccc(-c2cc(C(=O)N=Nc3c(O)[nH]c4ccc(Cl)cc34)c3ccccc3n2)cc1	-42.2% (active)		62.9% (inactive)	23.5% (inactive)	-64.1% (active)	48% (inactive)	93% (inactive)	73.2% (inactive)	-29.8% (active)	
O=C(Cn1c(/C=C/c2ccc([N+](=O)[O-])cc2)nc2ccccc2c1=O)Nc1ccccc1	85.8% (inactive)	45.8% (inactive)	38.5% (inactive)	37.2% (inactive)	69.4% (inactive)		82.6% (inactive)	69.6% (inactive)	58.4% (inactive)	76.1% (inactive)
Cc1nn(-c2ccccc2)c2ncn(CC(=O)N/N=C/c3ccccc3O)c(=O)c12	20.8% (inactive)	28.2% (inactive)	76.1% (inactive)	57.1% (inactive)	40.2% (inactive)	43.3% (inactive)	28.9% (inactive)	34.3% (inactive)	10.4% (inactive)	66.9% (inactive)
CC1=C(C(=O)OC(C)C)C(c2ccc(O)cc2)NC(=O)N1 (centres undefined)	105% (inactive)	107% (inactive)	115% (inactive)	95% (inactive)	103% (inactive)		107% (inactive)	95.4% (inactive)	98% (inactive)	112% (inactive)
C=CCSc1nnc(-c2ccc(-c3nc4ccccc4[nH]3)cc2)o1	51.3% (inactive)	69.5% (inactive)	74% (inactive)	79.7% (inactive)	84% (inactive)		50.6% (inactive)	73.9% (inactive)	73.9% (inactive)	85.6% (inactive)
CCOc1ccc2[nH]c(=O)c(C(c3nnnn3CC3CCCO3)N3CCN(Cc4ccccc4)CC3)cc2c1 (centres undefined)	99.7% (inactive)	117% (inactive)	-22.2% (active)	38.5% (inactive)	60.9% (inactive)		104% (inactive)	76.3% (inactive)	87.2% (inactive)	101% (inactive)

Source: PubChem BioAssay (NCI)
